# Laboratory results as given in PubChem BioAssay AID1209 (Sanford-Burnham Center for Chemical Genomics, 2008).
# About 810 (0.43%) of roughly 190,000 compounds were called active. Cut-off read from the data, not from the text of the source: active = inhibition above about 50%; inactive = the rest. The list comes from a sample in which actives are over-represented; it also holds similar structures and randomly drawn compounds.
# Biological target: Mannose-6-phosphate isomerase (Homo sapiens) (UniProt P34949)
# Sequence (P34949 whole entry, looked up): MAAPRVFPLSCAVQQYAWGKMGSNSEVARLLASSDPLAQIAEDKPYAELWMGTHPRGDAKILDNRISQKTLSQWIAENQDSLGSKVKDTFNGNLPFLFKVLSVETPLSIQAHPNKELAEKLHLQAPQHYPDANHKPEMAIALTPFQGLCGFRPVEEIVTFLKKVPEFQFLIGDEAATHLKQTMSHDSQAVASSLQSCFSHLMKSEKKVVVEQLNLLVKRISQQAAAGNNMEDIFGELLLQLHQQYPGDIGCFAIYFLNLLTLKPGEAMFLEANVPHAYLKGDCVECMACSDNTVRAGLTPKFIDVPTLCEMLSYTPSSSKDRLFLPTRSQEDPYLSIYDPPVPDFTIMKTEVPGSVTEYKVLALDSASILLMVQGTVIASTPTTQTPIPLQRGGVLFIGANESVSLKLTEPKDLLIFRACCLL
# Assay: MPI enzyme activity inhibition – biochemical, fluorescence intensity, coupled assay, primary screen (AID 1209);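 note: plate controls were DMSO vehicle for no effect and wells lacking substrate for full effect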
# Conditions: purified PMI enzyme, at 20 µM, active compounds read high
row,Compound,inhibition
1,O=c1[nH]c2cc3c(cc2cc1CN(CCCO)C(=S)NCc1ccco1)OCO3,11.2% (inactive)
2,O=C(NC(=S)Nc1cccc2cnccc12)c1ccccc1,22.7% (inactive)
3,COc1ccc(-c2oc(NC(=O)CSc3nncn3C)c(C#N)c2-c2ccc(OC)cc2)cc1,7.6% (inactive)
4,O=C1CCCN2N=C(SCC(=O)Nc3nccs3)SC2=N1,-3.6% (inactive)
5,O=C1N=C(N2CCCCC2)SC1=C1CCCC1,1.2% (inactive)
6,O=[N+]([O-])c1cc2oc3c(c2c(C=NCc2ccncc2)c1O)CCCC3,27.8% (inactive)
7,O=[N+]([O-])c1ccc(N2CCN(S(=O)(=O)c3ccc4ccccc4c3)CC2)cc1NCC1CCCO1 (stereo unspecified),5.7% (inactive)
8,Oc1cccc(/C=N/NC(=S)Nc2cccnc2)c1O,55.6% (active)
9,Oc1ccc2ccccc2c1/C=N/n1cnnc1,15.7% (inactive)
10,O=Cc1cn(CCC(=O)O)nc1-c1cccc(Br)c1,-4.6% (inactive)
11,CCOC(=O)c1sc(NC(=O)C2CCCO2)c(C(=O)OCC)c1C (stereo unspecified),11.4% (inactive)
12,COc1cc(C2NC(=O)NC(C)=C2C(=O)OC(C)C)ccc1OC(=O)c1ccco1 (stereo unspecified),1% (inactive)
13,Cc1ccc2nc(-c3cccnc3SCC(=O)N3c4ccccc4CC3C)[nH]c2c1 (stereo unspecified),9.6% (inactive)
14,COc1ccc(CN2C(=O)c3ccccc3C2C(=O)NCCc2ccccc2)c(OC)c1 (stereo unspecified),17.9% (inactive)
15,CCOC(=O)c1ccc(N2C(=O)CC(N(C)CCc3ccc(OC)c(OC)c3)C2=O)cc1 (stereo unspecified),16.4% (inactive)
16,CN(C)C(=S)Nn1c(-c2ccccc2)nc2ccccc2c1=O,4.8% (inactive)
17,O=C(O)C1Sc2[nH]c(=O)sc2C2c3cc(Cl)ccc3OC(=O)C12 (stereo unspecified),50.4% (active)
18,COc1ccc(OC)c(-n2c(=S)[nH]c3c(sc(=S)n3-c3ccccc3)c2=O)c1,9.9% (inactive)
19,CCCCN(C(=O)c1ccc(NC(=O)C(C)C)cc1)c1ccccc1,8.2% (inactive)
20,c1cc(-c2ccncc2)ccn1,-8.5% (inactive)
21,C(=C\c1ccccc1)/C=N/Nc1nc(N2CCOCC2)nc(N2CCOCC2)n1,-1.4% (inactive)
22,CC[n+]1c(C)sc2cc(OC)ccc21,73.9% (active)
23,Cc1cc(C(=O)N/N=C/c2cccc([N+](=O)[O-])c2O)n[nH]1,52.3% (active)
24,O=[N+]([O-])c1c(NCCO)cc(N2CCC3(CC2)OCCO3)c2nonc12,60.3% (active)
25,Clc1ccccc1-c1nnc2sc(-c3ccc4c(c3)OCO4)nn12,50.8% (active)
26,O=[N+]([O-])c1cccc(-c2noc(COc3ccccc3)n2)c1,57.3% (active)

row,Compound,inhibition
1,CNCCCNC(=O)c1ccc(/C=N/O)nc1,-9.8% (inactive)
2,CCN(CC)C(=S)SSC(=S)N(CC)CC,-2.4% (inactive)
3,CCCCCCc1nc2c(=O)[nH]c3ccccc3c2o1,6.6% (inactive)
4,O=C(CCNC(=O)c1ccco1)Nc1ccc(Cl)cc1,4.4% (inactive)
5,O=C(Cn1cnc2ccccc2c1=O)NCc1ccc2c(c1)OCO2,2% (inactive)
6,COc1cc(CNc2ccc(N3CCOCC3)cc2)cc(Br)c1OC,-0.4% (inactive)
7,CS(=O)(=O)N1CCN(C2CCN(Cc3ccccc3)CC2)CC1,-0.6% (inactive)
8,CCOC(=O)C1CCN(S(=O)(=O)c2ccc(CC)cc2)CC1,-5.3% (inactive)
9,FC(F)(F)c1ccc2c(c1)n(Cc1ccccc1)c1[n+]2CCCCC1,63.9% (active)
10,CC(C)(C=O)C1=CC(=O)c2ccccc2C1=O,-17.2% (inactive)
11,CC(C)NS(=O)(=O)c1ccc(OCC(=O)NC(C)c2ccccc2)cc1 (stereo unspecified),2.2% (inactive)
12,COc1ccc([N+](=O)[O-])cc1NC(=O)CCN1CCN(C)CC1,-0.2% (inactive)
13,Cc1cc(C)c2cc(CNC3CCCC3)c(Cl)nc2c1,8.6% (inactive)
14,NS(=O)(=O)c1ccc(NC(=S)NNC(=O)c2cccs2)cc1,63.3% (active)
15,CC(=O)Nc1ccc(C2=NN(Cc3nnc(-c4ccccc4)o3)C(=O)SC2)cc1,2.2% (inactive)
16,Cc1ccc(NCC(=O)N/N=C/c2c[nH]c3ccccc23)cc1,0% (inactive)
17,COC(=O)CCCNc1ncccc1[N+](=O)[O-],-0.5% (inactive)
18,Cc1cccc(-n2nnnc2SCC(=O)c2cc(C)n(Cc3ccco3)c2C)c1,-2.6% (inactive)
19,N#CC(c1ccc(F)cc1)c1ccc(C(=O)c2ccc(F)cc2)cc1 (stereo unspecified),5.1% (inactive)
20,COc1cc(-c2nnco2)cc(OC)c1OC,15% (inactive)
21,Cc1nn(-c2ccccc2)c(Cl)c1C(=O)Nc1ccc(N2CCOCC2)cc1,-17.1% (inactive)
22,C[C@@H]1O[C@@H](Oc2c(-c3cc(O)c(O)c(O)c3)oc3cc(O)cc(O)c3c2=O)[C@H](O)[C@H](O)[C@H]1O,65.7% (active)
23,CN(Cc1ccno1)Cc1cn(C)nc1-c1ccc(Oc2ccccc2)cc1,26.3% (inactive)
24,C=CCn1c(SCc2c(F)cccc2Cl)nnc1-c1ccco1,-6.5% (inactive)
25,COc1ccc(CN2C(=O)Cc3c2nc(N)c2c(N)nc(N4CCCCC4)c(C#N)c32)cc1,40.5% (inactive)
26,CCOC(=O)CSc1nc2sccc2c(=O)[nH]1,2.3% (inactive)

row,Compound,inhibition
1,COC(=O)[C@@]1(Cc2ccc(F)cc2)[C@H]2c3cc(C(=O)N4CCCC4)n(CCO)c3C[C@H]2CN1C(=O)c1ccccc1,1.6% (inactive)
2,O=C1NC(=Nc2ccccc2)c2ccc([N+](=O)[O-])cc21,28.5% (inactive)
3,O=C1NC(=Nc2ccc(Cl)cc2)/C(=C/c2ccco2)S1,1.4% (inactive)
4,COc1ccccc1/C=C/C(=O)Nc1cccc(S(=O)(=O)NC2=NCCCCC2)c1,-3.7% (inactive)
5,NC(=O)CNc1n[nH]c(=S)[nH]c1=O,-27.7% (inactive)
6,N=C1C=CC=C2C1=NC1(CCCCC1)N2O,72.2% (active)
7,CCOC(=O)c1sc(NC(=O)CSc2nnc(Cc3ccccc3)o2)c(C(=O)OCC)c1C,4.9% (inactive)
8,CCN(CC)c1ccc(NC(=O)c2ccccc2F)cc1S(=O)(=O)Nc1ccccc1OC,15.4% (inactive)
9,CCOC(=O)C(Nc1ccc2ccccc2c1)C(=O)OCC,60.3% (active)
10,COC(=O)C1=C(C(=O)OC)SC2(S1)C(C(=O)OC)=C(C(=O)OC)SC1=C2c2cc(C)cc(C)c2NC1(C)C,18.1% (inactive)
11,O=C(Nc1ccccc1OC(F)F)c1ccccc1,10.6% (inactive)
12,Cc1cc(C)nc(Nc2n[nH]c(-c3ccccc3C)n2)n1,3.4% (inactive)
13,COc1ccc(OC)c(C2CC(=O)N3CN(c4ccccc4F)CSC3=C2C#N)c1 (stereo unspecified),57.3% (active)
14,C[C@](N)(Cc1ccc(O)c(O)c1)C(=O)O,57.7% (active)
15,COc1ccc2c(C)c(Cl)c(=O)oc2c1,3.5% (inactive)
16,CCNc1nc(CSc2ccccc2)nc2sc(C)c(C)c12,30.5% (inactive)
17,CCn1c(SCC(=O)c2ccc(CNC(C)=O)o2)nnc1-c1cccs1,-9% (inactive)
18,COc1ccc(OC)c(C2CC(=O)N3CN(c4cccc(Cl)c4C)CSC3=C2C#N)c1 (stereo unspecified),46.9% (inactive)
19,COCCNC(=O)C(c1cccs1)N(C(=O)Cn1nnc2ccccc21)c1cccc(C)c1 (stereo unspecified),5.9% (inactive)
20,CCN(CC)c1ccc(/C=N/Nc2nc3ccccc3[nH]2)c(O)c1,29.1% (inactive)
21,Cc1ccccc1C(=O)c1c[nH]c(C(=O)N2CCN(c3ccccc3F)CC2)c1,7.5% (inactive)
22,CCC(NC(C)C)C(O)c1ccc(O)c(O)c1 (stereo unspecified),57.9% (active)
23,C=CCNc1nc(N2CCOCC2)c(C#N)c2c1CN(C)CC2,9.5% (inactive)
24,COc1ccc(/C=C(\CC(=O)O)c2nc3ccccc3o2)cc1,-27.3% (inactive)
25,Cc1cc(OCC(O)CN)ccc1Cl (stereo unspecified),-8.6% (inactive)
26,O=C(O)/C=C/c1ccc(O)c(O)c1,56.4% (active)

row,Compound,inhibition
1,COc1cc(/C=N/NC(=O)c2ccncc2)ccc1OCCN1CCCCC1,-4.3% (inactive)
2,Cn1c(=O)n(C)c2cc([N+](=O)[O-])c(N3CCN(S(C)(=O)=O)CC3)cc21,-6.6% (inactive)
3,O=C(O)/C(=C/c1ccco1)c1ccccc1,-8% (inactive)
4,Cc1cc(C)c2nc3s/c(=C/c4ccc5c(c4)n(C)c(=O)n5C)c(=O)n3c2c1,37.9% (inactive)
5,OCC[n+]1ccc(/C=C/c2c[nH]c3ccccc23)cc1,2.7% (inactive)
6,Oc1ccc2ccccc2c1C=Nc1ccc(N2CCOCC2)cc1,35.2% (inactive)
7,Cc1ccc(C)c(N2C(=N)S/C(=C\c3ccc(-c4ccccc4C(=O)O)o3)C2=O)c1,18.5% (inactive)
8,COc1ccc(N=C2C(=O)Nc3ccccc32)cc1,12.5% (inactive)
9,O=[N+]([O-])c1ccc(Sc2n[nH]c(-c3ccco3)n2)nc1,8.5% (inactive)
10,On1nnc2ccc3ccccc3c21,-9.6% (inactive)
11,CN(C)/C=N/c1ncc(C(=O)c2ccc(Cl)cc2Cl)s1,-11.6% (inactive)
12,CC(=O)Nc1ccc(C)c([N+](=O)[O-])c1,-6.2% (inactive)
13,O=C(COC(=O)/C=C/c1ccc(S(=O)(=O)N2CCOCC2)cc1)NCc1ccc(F)cc1,9.2% (inactive)
14,Cc1ccc(CNC(=O)c2cncc(Br)c2)cc1,10.4% (inactive)
15,COc1cc(CNn2c(C)n[nH]c2=S)cc(Cl)c1OCc1ccccc1,16.3% (inactive)
16,O=c1c(Cc2ccc(F)cc2)c(O)ccn1CCCn1ccnc1,3% (inactive)
17,S=C(Nc1cccc(Cl)c1)Nc1cccc2cnccc12,57.2% (active)
18,Oc1c(C(c2cccs2)N2CCN(c3ccccc3)CC2)ccc2cccnc12 (stereo unspecified),58.8% (active)
19,O=C(Nc1cccc(S(=O)(=O)N2CCCC2)c1)c1ccc2ccccc2n1,10% (inactive)
20,COc1ccc(C(=O)CNc2ccccc2C#N)cc1,-2.6% (inactive)
21,Cc1cc(C)c(S(=O)(=O)/N=C2/C=C(Sc3ncn[nH]3)C(=O)c3ccccc32)cc1C,98.1% (active)
22,NS(=O)(=O)c1ccc(NC(=S)NCc2ccc(Cl)cc2)cc1,58.1% (active)
23,O=C(CCN1CCN(c2ccccc2)CC1)N/N=C/c1ccccc1O,-8.5% (inactive)
